Assay results published in PubChem BioAssay AID1159580 (chemical genetic matrix, 2015).
Where “and” joins values, the source holds several entries; their conditions need not be identical. Equal entries are not always repeated. Out of some 5,500 compounds screened, about 2,000 (36%) were called active. Another 18% or so got no clear call; they are omitted. The list shows a part of the results. A number with no mark means an inactive call. Cut-off read from the data, not from the text of the source: active = normalized growth mostly below about 0.91 (no sharp cut-off); inconclusive = no clear call, values can overlap the other calls; inactive = mostly above about 0.92.

Experiment: chemical genetic growth profiling, strain panel (AID 1159580);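 note: tested at 20 µM; growth read once vehicle control cultures reached saturation at 30 °C; 1 = growth at the plate median or of vehicle wells; lower values mean less growth of the strain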
Settings: S. cerevisiae deletion strains, growth OD

In the case of `Cc1cc(=O)oc2cc(O)c(O)cc12`, the normalized growth (locus YAL021C, strain ccr4, active compounds read low) was 1.01, the normalized growth (locus YAL026C, strain drs2, active compounds read low) was 0.996 and the normalized growth (locus YAL030W, strain snc1, active compounds read low) was 1. The normalized growth (locus YBL061C, strain skt5, active compounds read low) was 0.999, the normalized growth (locus YBR009C, strain hhf1, active compounds read low) was 0.963 and the normalized growth (locus YBR021W, strain FUR4, active compounds read low) was 1.02. For the same molecule, the normalized growth (locus YBR023C, strain chs3, active compounds read low) was 0.998, the normalized growth (locus YBR171W, strain sec66, active compounds read low) was 0.987 and the normalized growth (locus YBR229C, strain ROT2, active compounds read low) was 1. The normalized growth (locus YBR231C, strain swc5, active compounds read low) was 0.995, the normalized growth (locus YBR279W, strain paf1, active compounds read low) was 0.987 and the normalized growth (locus YCL011C, strain gbp2, active compounds read low) was 0.994. It also gave a normalized growth (locus YCL016C, strain dcc1, active compounds read low) of 1, a normalized growth (locus YCL029C, strain bik1, active compounds read low) of 0.974 and a normalized growth (locus YCL061C, strain MRC1, active compounds read low) of 0.989. The normalized growth (locus YCL069W, strain vba3, active compounds read low) was 0.99, the normalized growth (locus YCR088W, strain abp1, active compounds read low) was 1 and the normalized growth (locus YDL005C, strain med2, active compounds read low) was 0.98. The normalized growth (locus YDL035C, strain GPR1, active compounds read low) was 0.973, the normalized growth (locus YDL040C, strain nat1, active compounds read low) was 0.983 and the normalized growth (locus YDL074C, strain BRE1, active compounds read low) was 0.976. The normalized growth (locus YDL101C, strain DUN1, active compounds read low) was 0.958, the normalized growth (locus YDL134C, strain PPH21, active compounds read low) was 0.955 and the normalized growth (locus YDL185W, strain tfp1, active compounds read low) was 0.979. For the same molecule, the normalized growth (locus YDL192W, strain arf1, active compounds read low) was 0.961, the normalized growth (locus YDR001C, strain nth1, active compounds read low) was 0.998 and the normalized growth (locus YDR069C, strain doa4, active compounds read low) was 0.994. For the same molecule, the normalized growth (locus YDR101C, strain arx1, active compounds read low) was 0.973, the normalized growth (locus YDR137W, strain rgp1, active compounds read low) was 0.964 and the normalized growth (locus YDR159W, strain sac3, active compounds read low) was 0.997. It also gave a normalized growth (locus YDR162C, strain NBP2, active compounds read low) of 0.985, a normalized growth (locus YDR195W, strain ref2) of 1.05 and a normalized growth (locus YDR297W, strain sur2, active compounds read low) of 0.995. It also gave a normalized growth (locus YDR318W, strain mcm21, active compounds read low) of 0.966, a normalized growth (locus YDR334W, strain swr1, active compounds read low) of 0.99 and a normalized growth (locus YDR335W, strain msn5, active compounds read low) of 0.994. The normalized growth (locus YDR388W, active compounds read low) was 0.99, the normalized growth (locus YDR392W, strain spt3, active compounds read low) was 0.91 and the normalized growth (locus YDR502C, strain sam2, active compounds read low) was 0.974. The normalized growth (locus YEL003W, strain gim4, active compounds read low) was 0.981, the normalized growth (locus YEL037C, strain rad23, active compounds read low) was 0.991 and the normalized growth (locus YEL061C, strain CIN8 (second series), active compounds read low) was 0.988. It also gave a normalized growth (locus YEL061C, strain CIN8, active compounds read low) of 0.999, a normalized growth (locus YER015W, strain faa2, active compounds read low) of 0.998 and a normalized growth (locus YER016W, strain bim1, active compounds read low) of 0.995. For the same molecule, the normalized growth (locus YER110C, active compounds read low) was 0.973, the normalized growth (locus YER111C, strain swi4, active compounds read low) was 1.01 and the normalized growth (locus YER155C, strain BEM2 (second series), active compounds read low) was 0.787 (active). For the same molecule, the normalized growth (locus YER155C, strain BEM2, active compounds read low) was 1.01, the normalized growth (locus YER167W, strain BCK2, active compounds read low) was 1.02 and the normalized growth (locus YFR010W, strain ubp6, active compounds read low) was 0.997. The normalized growth (locus YGL078C, strain dbp3, active compounds read low) was 0.959, the normalized growth (locus YGL086W, strain mad1, active compounds read low) was 0.993 and the normalized growth (locus YGL167C, strain pmr1, active compounds read low) was 0.99. For the same molecule, the normalized growth (locus YGL173C, strain kem1, active compounds read low) was 0.978, the normalized growth (locus YGL227W, strain vid30, active compounds read low) was 1 and the normalized growth (locus YGL240W, strain doc1, active compounds read low) was 0.952. For the same molecule, the normalized growth (locus YGL248W, strain PDE1, active compounds read low) was 0.98, the normalized growth (locus YGL253W, strain hxk2, active compounds read low) was 1 and the normalized growth (locus YGR078C, strain PAC10, active compounds read low) was 0.983. For the same molecule, the normalized growth (locus YGR135W, strain pre9, active compounds read low) was 0.957, the normalized growth (locus YGR229C, strain SMI1, active compounds read low) was 0.974 and the normalized growth (locus YGR252W, strain gcn5, active compounds read low) was 0.79. The normalized growth (locus YHR013C, strain ard1, active compounds read low) was 0.985, the normalized growth (locus YHR027C, strain rpn1, active compounds read low) was 1 and the normalized growth (locus YHR030C, strain SLT2, active compounds read low) was 1.01 and 0.905. It also gave a normalized growth (locus YHR079C, strain IRE1 (second series), active compounds read low) of 1.01, a normalized growth (locus YHR079C, strain IRE1, active compounds read low) of 0.901 and a normalized growth (locus YHR094C, strain hxt1, active compounds read low) of 1.02. It also gave a normalized growth (locus YHR129C, strain ARP1, active compounds read low) of 0.999, a normalized growth (locus YHR142W, strain chs7, active compounds read low) of 0.958 and a normalized growth (locus YHR200W, strain rpn10, active compounds read low) of 0.972. For the same molecule, the normalized growth (locus YIL066C, strain RNR3, active compounds read low) was 1, the normalized growth (locus YIL073C, strain SPO22, active compounds read low) was 1 and the normalized growth (locus YIL125W, strain kgd1, active compounds read low) was 1.01. It also gave a normalized growth (locus YIR030C, strain dcg1, active compounds read low) of 0.99, a normalized growth (locus YJL092W, strain hpr5, active compounds read low) of 0.993 and a normalized growth (locus YJL095W, strain BCK1 (second series), active compounds read low) of 0.998. The normalized growth (locus YJL095W, strain BCK1, active compounds read low) was 0.932 and 0.924, the normalized growth (locus YJL115W, strain asf1, active compounds read low) was 0.994 and the normalized growth (locus YJL129C, strain trk1, active compounds read low) was 1.05. For the same molecule, the normalized growth (locus YJL134W, strain LCB3, active compounds read low) was 1.01, the normalized growth (locus YJL154C, strain vps35, active compounds read low) was 1.01 and the normalized growth (locus YJL164C, strain tpk1, active compounds read low) was 0.973. For the same molecule, the normalized growth (locus YJL166W, strain qcr8, active compounds read low) was 0.995, the normalized growth (locus YJL168C, strain set2, active compounds read low) was 1 and the normalized growth (locus YJL187C, strain SWE1 (second series), active compounds read low) was 0.991. It also gave a normalized growth (locus YJL187C, strain SWE1, active compounds read low) of 0.999.
